This passage reports sensor-assay potency score (higher = more potent) results from the OligoGym collection.
Further: reference of the scale not given here.

The target of the first experiment is TDRD10. Put plainly: pooled miR-30 sensor sort-seq; sequence = guide strand. The settings on record: shRNA.
For the sequence TTCCTCCTTAGAAATATCCAGT, the sensor-assay potency score (higher = more potent) was -0.848.

In turn, TTCACGAACAGTTTTCGCTTGT yielded a sensor-assay potency score (higher = more potent) of 0.41.

For the sequence TCCAACACTCCATTCTTCCCAA, the sensor-assay potency score (higher = more potent) was -0.74.

Consider TTTGCTTGTATTCACGAACAGT, for which the sensor-assay potency score (higher = more potent) is -0.914.

For the sequence TTTAGGATGTGCAACGCCGAGT, the sensor-assay potency score (higher = more potent) is -0.733.

On to AAGTCGTCGCTGTCTAGGCTGC, for which the sensor-assay potency score (higher = more potent) was -0.771.

For the sequence ATGAACATGACCACAGCCCAGG, the sensor-assay potency score (higher = more potent) was -1.56.

As for TTTGTGGACATCAAGAGGGTTG, the sensor-assay potency score (higher = more potent) is -0.333.

As for TTTTGTGGACATCAAGAGGGTT, the sensor-assay potency score (higher = more potent) is -0.194.

As for TAGAAGGTACAGAATTTCCTCC, the sensor-assay potency score (higher = more potent) came to 0.0428.

With TTCTCCATTATCCAGAATCTGT, the sensor-assay potency score (higher = more potent) was -1.03.

In turn, AAGATTGCCAACATACACCTCT yielded a sensor-assay potency score (higher = more potent) of 0.896.

The target of another experiment is TDRD7. The experiment is described as above. The settings on record: shRNA.
Regarding TAGATTGTGGAAGATCTGCTAA, the sensor-assay potency score (higher = more potent) was -0.00415.

For TAGAAGGTCACTGAGCTTGTTC, the sensor-assay potency score (higher = more potent) is -0.0033.

Consider TGACTTGTCACATATAGCCTTC, for which the sensor-assay potency score (higher = more potent) is -0.332.

The sequence TTCAATGACTGTCTGCACCAGT gave a sensor-assay potency score (higher = more potent) of 0.309.

Regarding TTTCCTTTGTCTCTTAACGGTG, the sensor-assay potency score (higher = more potent) was -1.32.

ATAGTCAACATAGCATACCTTT: the sensor-assay potency score (higher = more potent) is -1.08.

Regarding TTAGTTACTTTGACATTTGTGT, the sensor-assay potency score (higher = more potent) is 0.2.

On to TTAACCACAGCACTGCATCTGG, for which the sensor-assay potency score (higher = more potent) was -0.0871.

In the case of TATCGTACAGAACAACAAGTGG, the sensor-assay potency score (higher = more potent) was -0.96.

In the case of TAGTGTAGGGAAACCTAGCTGT, the sensor-assay potency score (higher = more potent) was -0.0859.

For the sequence TAAATTATCACTCATTTCCTTA, the sensor-assay potency score (higher = more potent) is -0.487.

Consider TTTCTTGTAGAAACCGAGGTGG, for which the sensor-assay potency score (higher = more potent) is 0.248.

A further experiment addresses TDRKH. The description is as above. To be noted: shRNA.
As to ATGTCCTTCAACATGTCTGGGA, the sensor-assay potency score (higher = more potent) was -0.897.

As for TCTGTGTCCACATCAATCCGAG, the sensor-assay potency score (higher = more potent) was -0.281.

Turning to TTTAATATTGGCTCCTTGCCGG, the sensor-assay potency score (higher = more potent) was -0.28.

On to TTGTAGGTAAAGGTGCTGCTAC, for which the sensor-assay potency score (higher = more potent) is -0.223.

Turning to TTGGTCTCAGTGAGCAACGTGC, the sensor-assay potency score (higher = more potent) is -0.522.

For TTGATAGTAGTAATGTCCCTTC, the sensor-assay potency score (higher = more potent) is -0.374.

On to TATAAGTAGATCTTTGGCCAAG, for which the sensor-assay potency score (higher = more potent) was -1.04.

As to TTAATATTGGCTCCTTGCCGGC, the sensor-assay potency score (higher = more potent) was -1.54.

As for TTGTGTACTAATTCTAGCCCAA, the sensor-assay potency score (higher = more potent) was 0.0219.

As for TTATAAGTCTTGATAGTAGTAA, the sensor-assay potency score (higher = more potent) is -0.315.

On to TTTTCTTCTATGTCTTCAGGAA, for which the sensor-assay potency score (higher = more potent) was 0.0327.

As to ATCTTCTGAAACTTTCTCCAGT, the sensor-assay potency score (higher = more potent) was -0.507.
